CYP2C19 act = activators of human cytochrome P450 2C19; 96,000 tested, under 10 active; AID 1025; P33261; activation factor at 5 µM; recombinant CYP2C19, luciferin-H EGE luminescence; hits give high values; 0 = fully inhibited enzyme, 1 = untreated enzyme;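 active = activation factor of at least 2 at 5 µM in the primary screen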;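 also: 0 = wells with 2.5 mM tranylcypromine and 1 = vehicle-only wells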
Target sequence (P33261 whole entry, looked up): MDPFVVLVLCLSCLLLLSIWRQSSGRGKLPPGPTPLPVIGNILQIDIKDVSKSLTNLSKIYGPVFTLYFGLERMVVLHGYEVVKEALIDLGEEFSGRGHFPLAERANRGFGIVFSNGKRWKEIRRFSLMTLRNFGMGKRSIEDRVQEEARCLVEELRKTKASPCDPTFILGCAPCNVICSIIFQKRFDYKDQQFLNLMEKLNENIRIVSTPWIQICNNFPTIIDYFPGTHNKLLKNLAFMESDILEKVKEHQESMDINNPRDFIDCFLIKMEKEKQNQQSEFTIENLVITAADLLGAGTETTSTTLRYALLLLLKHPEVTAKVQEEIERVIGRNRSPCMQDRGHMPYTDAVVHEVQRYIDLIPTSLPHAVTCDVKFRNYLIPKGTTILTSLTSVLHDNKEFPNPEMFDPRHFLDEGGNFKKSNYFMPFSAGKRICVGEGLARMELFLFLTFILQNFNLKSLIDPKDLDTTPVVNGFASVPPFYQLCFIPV
CYP2C9 inh = inhibitors of human CYP2C9. actives 20% (n = 96,000). CYP2C9 Supersomes, luciferin-H conversion, luminescence. P11712. inhibition, % at 5 µM. AID 777;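 active = blocking of liver enzyme CYP2C9 beyond about 50% at 5 µM, limit read from the data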
CYP2C9 activ = activators of human CYP2C9 | actives 1.4% (n = 96,000) | AID 1024 | activation factor at 5 µM | recombinant CYP2C9, luciferin-H conversion, luminescence; hits give high values; factor 1 = untreated enzyme, 0 = blocked | P11712;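 active = activation factor of 2 or more for CYP2C9 at a 5 µM dose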;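 also: 0 = sulfaphenazole-blocked wells and 1 = vehicle-only wells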
CYP2C19 inh = blocks human cytochrome P450 2C19; P33261; CYP2C19 Supersomes, luciferin-H EGE luminescence, 30 min; inhibition, % at 5 µM; actives 21% (n = 96,000);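 active = CYP2C19 inhibition above a set limit at 5 µM in the primary screen, cut at about 50% in these data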;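 also: plate controls were negative control wells for no effect and 2.5 mM tranylcypromine positive control for full effect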
Starred values were filed as active, the others as inactive. This is a sample that favours compounds with a hit; in the whole collection about 31% have one here.

SMILES	CYP2C19 act	CYP2C9 inh	CYP2C9 activ	CYP2C19 inh
CSc1nc(Sc2ccccc2)c2ccccc2n1	0.5	84.7*	0.2	49.2
O=C(CCl)Nc1cc(-c2ccccc2)nn1-c1ccccc1	0.2	59.5*	0.4	83.4*
Cc1cc(N2C(=O)C(=O)/C(=C(/O)c3ccc(F)cc3)C2c2cccc(Br)c2)no1 (stereo not given)	0.8	61.4*	0.4	20.0
Cc1sc2nc3c(C(=O)N4CCN(c5ccccn5)CC4)cccn3c(=O)c2c1C	0.9	28.8	0.7	8.6
CC(=O)Nc1ccc(S(=O)(=O)N2CCC(n3cnc4cc(F)ccc43)CC2)cc1	0.7	59.9*	0.4	25.8
NS(=O)(=O)c1ccc(NC(=O)Cn2ncc3c2-c2ccccc2OC3)cc1	1.1	35.2	0.6	-15.0
COc1ccc(O)c(/C=N/c2sc(C)c(C)c2C#N)c1	0.9	-1.6	1	14.7
Cn1c(=O)c2c(ncn2CC(=O)OCc2ccccc2)n(C)c1=O	1	63.0*	0.4	1.9
O=C(C1Cc2ccccc2CN1S(=O)(=O)c1cccs1)N1CCCCCC1 (stereo not given)	0.2	46.7	0.5	82.0*
O=c1c2ccccc2c(C=NCCCN2CCOCC2)c(O)n1Cc1ccccc1	0.4	71.3*	0.3	64.8*
Cc1ccc(S(=O)(=O)C(C#N)c2nc3ccccc3nc2OC(C)C)cc1 (stereo not given)	1	27.2	0.7	1.4
CCOc1ccc(CN(C(=O)c2oc3cc(C)ccc3c2C)C2CCS(=O)(=O)C2)cc1 (stereo not given)	0.3	87.0*	0.1	73.3*
Cc1ccc(N(CC(O)Cn2c3ccccc3c3ccccc32)S(C)(=O)=O)cc1 (stereo not given)	0.1	96.5*	0	94.1*
CCOC(=O)CC(=O)Nc1nc2ccccc2s1	0.7	18.5	0.8	27.6
CCOc1ccc(-n2c(=S)sc3c(=O)[nH]c(SCC(=O)N4CCC(C)CC4)nc32)cc1	0.8	97.1*	0	17.3
O=C(CSC1=NCCS1)Nc1ccnc2ccccc12	0.7	37.7	0.6	31.9
CCOC(=O)CSc1nnc(-c2cccc(Cl)c2)n1CC	0.5	6.6	0.9	52.4*
O=C(NC12CC3CC(CC(C3)C1)C2)C12CC3CC(C1)CC(n1cnc(Cl)n1)(C3)C2	0.7	-1.7	1	26.7
Cc1noc(C)c1C(=O)OC(C(=O)NC1CCCC1)c1ccc(F)cc1 (stereo not given)	0.6	46.9	0.5	37.1
CCOC(=O)c1ccc(-n2cncn2)nc1	0.6	4.3	1	41.7
O=C(CCCc1cccs1)N1CCN(S(=O)(=O)c2ccccc2Br)CC1	0.5	68.9*	0.3	47.6
CCOC(=O)COc1ccc(C(=O)NC2CCCCC2)cc1	0.8	-202.3	3*	22.5
CCOC(=O)c1c(-c2cccs2)csc1NC(=O)CN1CCOCC1	0.5	73.2*	0.3	45.1
Cc1[nH]c2ccccc2c1C(O)CN1CCN(c2cccc(C(F)(F)F)c2)CC1 (stereo not given)	1	-91.1	1.9	0.7
CCC(=O)Nc1sc2c(c1C#N)CC(C)(CC)OC2 (stereo not given)	0.5	8.4	0.9	51.3*
SMILES	CYP2C19 act	CYP2C9 inh	CYP2C9 activ	CYP2C19 inh
CCOc1ccc(S(=O)(=O)N2CCc3ccccc3C2)cc1	0.7	-20.1	1.2	33.5
Cc1cc(C)cc(N(C(=O)C(F)(F)F)C(C(=O)NC2CCCCC2)c2cccs2)c1 (stereo not given)	0.9	16.0	0.8	8.6
Cc1ccc(C(=O)NCc2ccc3c(c2)OCO3)cc1S(=O)(=O)N1CCCCC1	0.5	81.0*	0.2	51.1*
Cc1ccc2nc(SCC(=O)Nc3nnc(SCC(N)=O)s3)[nH]c2c1	1	31.7	0.7	4.0
CCNCc1cc(OCC)c(OCC(=O)NCCc2ccccc2)cc1Cl	0.1	19.4	0.8	88.0*
Cc1cccc(OCCN2CSC(=S)N(C)C2)c1	0.2	87.7*	0.1	78.7*
O=C(CCC(=O)OCC(=O)c1ccccc1)NC1CCCCC1	0.5	31.7	0.7	49.3
CCOc1ccc(S(=O)(=O)N2CCN(C(=O)c3cccn3C)CC2)cc1	0.4	22.2	0.8	63.5*
CC(NC(=O)c1cn(C)c2ccc(S(=O)(=O)N3CCCC3)cc2c1=O)c1ccc2c(c1)OCCO2 (stereo not given)	0.9	25.6	0.7	9.2
COc1cc(C2c3c(oc4cc(C)c(C)cc4c3=O)C(=O)N2c2cc(C)ccn2)ccc1O (stereo not given)	1	41.0	0.6	-1.8
COc1ccccc1N1CCc2c(C)nc3c(OC)cccc3c21	1	4.9	1	3.0
Nc1nc(SCc2ccc(Cl)cc2)ns1	0.6	27.6	0.7	42.5
O=C(Nc1ccc2snnc2c1)Nc1cccc2ccccc12	0.6	41.0	0.6	43.0
Cc1c(/C=N/N=C2\CCC3C4CCc5cc(O)ccc5C4CCC23C)cnn1C (stereo not given)	0.9	23.0	0.8	14.1
CC(C)(C)NS(=O)(=O)c1ccc(CCC(=O)O)cc1	0.8	-6.5	1.1	23.1
O=C(NCc1ccccc1)C1CCCN(S(=O)(=O)c2cccnc2)C1 (stereo not given)	0.8	12.8	0.9	19.4
CN(C)S(=O)(=O)c1ccc(C(=O)NCCSc2ccccc2)cc1	0.9	10.4	0.9	8.4
Cc1ccc(-c2nnc(OCCN3CCOCC3)c3ccccc23)cc1	0.6	39.3	0.6	44.9
CCN(CC)S(=O)(=O)c1cccc(-c2nnc(SCc3nnc(-c4ccccc4)o3)n2C)c1	0.1	54.8*	0.5	88.0*
CCN1CCCC1CNC(=O)c1csc2c1CCCC2 (stereo not given)	1	-8.9	1.1	3.7
CCN(CC)C(=O)C(=O)c1cccn1-c1cccc(Cl)c1C#N	0.2	42.6	0.6	81.0*
CCOC(=O)c1cc2sc(C)cc2n1CC(=O)NCCc1ccccc1	0	45.6	0.5	99.9*
CCC(C)OC(=O)C1=C(C)NC(=O)CC1c1ccccc1OC (stereo not given)	0.7	14.4	0.9	34.4
CCc1ccc(C(C)NC(=O)c2ccc(F)cc2)cc1 (stereo not given)	0.4	51.3*	0.5	55.2*
COCCNCC(=O)C12CC3CC(CC(C3)C1)C2	0.8	-7.5	1.1	24.8
SMILES	CYP2C19 act	CYP2C9 inh	CYP2C9 activ	CYP2C19 inh
O=C(CSc1nc2ccccc2s1)NCCCN1CCOCC1	0.8	5.0	0.9	20.7
O=C1COc2ccc(C(=O)CSc3nnc(Cc4cccs4)n3-c3ccc(Cl)cc3)cc2N1	0.8	29.3	0.7	16.9
CC(Sc1nnnn1C)C(=O)Nc1ccc(Oc2ccccc2)cc1 (stereo not given)	0.4	45.7	0.5	62.9*
O=C(O)CN1CCOCCOCCN(CC(=O)O)CCOCCOCC1	0.9	3.8	1	5.8
Cn1nnnc1SCCNC/C=C/c1ccccc1	0.2	8.3	0.9	79.5*
O=C1CN(c2nnnn2-c2ccccc2)CCN1	1.2	-8.2	1.1	-16.9
Cc1cccc(OCCCN2CCCCCC2)c1	0.9	5.4	0.9	8.5

Screens deposited in PubChem by Sanford-Burnham Center for Chemical Genomics.
